Measured values as given in PubChem BioAssay AID463173 (ICCB-Longwood Screening Facility, Harvard Medical School, 2010).
Screen size: about 52,000 compounds; about 1,700 (3.3%) were called active. The sample as a whole holds a higher share of actives than the screen did. Values without a mark were called inactive. Cut-off read from the data, not from the text of the source: active = survival mostly below about 52% (no sharp cut-off); inactive = mostly above about 56%.

System: Wild type
Test: S. aureus survival, RN4220 and DeltatarO strains – OD600, teichoic acid synthesis inhibitors, primary screen (AID 463173)
Conditions: S. aureus RN4220 wild type/DeltatarO growth, OD600, 18 h, stronger effect = lower value, screened at 18.75 µg/mL (by protocol)

Structure (SMILES) | survival
CCOc1ccc2c(c1)[C@@H]1C=CC[C@@H]1[C@H](c1ccccc1Cl)N2 | 0% (active)
Cc1ccc(NC(=O)CCc2nnc3n(C)c(=O)c4sccc4n23)cc1C | 72%
Cc1ccc(C)c(NC(=O)Cn2cnc3nc4c(cc3c2=O)CCCC4)c1 | 72%
Cc1ccc(C(C(=O)NC2CCCCC2)N(C)Cc2ccccc2)cc1 (stereo not drawn) | -1% (active)
COc1cccc(CNC(=O)c2cc(S(=O)(=O)N3CCCCCC3)cn2C)c1 | 85%
Cc1ccc(CNC(=O)c2cc3ccc4cccnc4c3[nH]2)cc1 | 0% (active)
O=C(Nc1ccc(C(=O)N2CCN(c3ccc(Cl)cc3)CC2)cc1)c1nsc2ccccc12 | 81%
CCOC(=O)c1ccc(CN(Cc2ccc(Br)cc2)S(=O)(=O)c2cccc(C(F)(F)F)c2)cc1 | 72%
CN(C(=O)C1CCN(c2ncnc3c2nc2n3CCCCC2)CC1)c1ccccc1F | 60%
COc1ccc(CNC(=O)Cc2c(C(=O)O)c(C)cn2C)cc1 | 83%
Cc1nc2nc(SCC(=O)Nc3ccccc3Cl)nn2c(C)c1Cc1ccccc1 | -3% (active)
COc1ccc(-c2cc(C(F)(F)F)nc(SCC(=O)N3CCCCC3)n2)cc1 | 97%
c1ccc(N(c2ccccc2)c2nc(-n3nnc4ccccc43)nc(-n3nnc4ccccc43)n2)cc1 | 103%
Cn1c(C(=O)NCc2ccc(Cl)cc2)cc2c(=O)n(C)c3ccccc3c21 | 120%
COc1cccc(NC(=O)c2nnn(Cc3cccc(C(F)(F)F)c3)c2N)c1 | 87%
Cc1c(Cl)cccc1-n1nnc(-c2nc(-c3ccc4c(c3)OCO4)no2)c1C | 73%
CC(=O)N1N=C(c2ccccc2)CC1c1ccccc1 (stereo not drawn) | 104%
CC(C)(C)C(=O)NCCc1nc2ccccc2n1CCCCOc1ccccc1 | 79%
Cc1ccc(NC(=O)c2cc(S(=O)(=O)NCCC3=CCCCC3)ccc2F)cc1C | -3% (active)
CC(=O)Nc1ccc(N2CCN(Cc3ccccc3)CC2)cc1 | 106%
COc1ccc(NC(=O)CSc2nc(-c3ccccc3)nc3cc(=O)[nH]n23)cc1 | 73%
CCOc1cccc2sc(NC(=O)c3ccc(S(=O)(=O)N4CCCc5ccccc54)cc3)nc12 | 88%

Structure (SMILES) | survival
CCN(CC)c1nc(-c2ccccc2)nc2ccccc12 | 108%
CCC1CCCCN1S(=O)(=O)c1cc2c3c(c1)CC(=O)N3CCC2 (stereo not drawn) | 95%
Cc1c2cnn(-c3ccccc3)c(=O)c2c(C)n1C(C)C(=O)Nc1ccccc1C(F)(F)F (stereo not drawn) | 81%
O=C(NC1CCCC1)C(c1ccccc1)N(C(=O)c1ccco1)C1CCCC1 (stereo not drawn) | 88%
O=C(NC1CCCC1)c1ccc2c(=O)n(Cc3ccccc3)c(SCc3ccccc3F)nc2c1 | -3% (active)
COc1cccc(NC(=O)C2CCCN(c3ncnc4onc(C)c34)C2)c1 (stereo not drawn) | 72%
O=C1OC(c2ccccc2)=N/C1=C1\OC(=O)c2ccccc21 | 104%
CCC(CC)N1CCN(S(=O)(=O)c2ccc(NC(C)=O)cc2)CC1 | 113%
CCc1cccc(NC(=O)CN(C)S(=O)(=O)c2ccc3c(c2)CCCN3C(C)=O)c1 | 83%
O=C(Nc1ccc2[nH]c(=O)c(=O)[nH]c2c1)c1cccc(F)c1 | 140%
O=C(COc1ccccc1F)Nc1ccccc1OCc1cc(=O)n2ccccc2n1 | 79%
COc1c(C)cccc1C(=O)Nc1ccc(Cl)c(-c2nc3cc(C)ccc3o2)c1 | -6% (active)
Cc1ccc(CN2C(=O)C(O)(c3c[nH]c4ccccc34)c3cc(Cl)ccc32)cc1 (stereo not drawn) | -11% (active)
CCCCC(=O)Nc1nnc(SCc2cc(=O)n3cc(C)ccc3n2)s1 | 63%
Cc1oc2ncnc(N3CCCCC3)c2c1C(=O)NCC1CCN(Cc2cccc(F)c2)CC1 | -6% (active)
CC1=C(c2ccc(Cl)cc2)S(=O)(=O)N=C1N1CCC(C(=O)NCCc2ccco2)CC1 | 55%
Cc1ccc(NS(=O)(=O)c2ccc3[nH]c4c(c3c2)CCCCCC4)cc1 | 71%
COc1cc(NC(=O)N2c3ccccc3Sc3ccccc32)cc(OC)c1 | 65%
CC1CCN(CCCNC(=O)c2cc(Sc3ccc(F)cc3)nc3ccccc23)CC1 | 74%
O=C(C1CCN(c2ncnc3c2nc2n3CCCCC2)CC1)N1CCN(c2ccccc2F)CC1 | 82%
Cc1ccc2oc(=O)n(CCNC(=O)Nc3ccccc3Cl)c2c1 | 90%
Cc1ccc2nc(NC(=O)CSc3nccn3Cc3ccc(F)cc3)sc2c1 | 80%

Structure (SMILES) | survival
CCOc1ccc(-n2c(SCC(=O)N3CCCC3)nc3c([nH]c4ccccc43)c2=O)cc1 | 73%
CC1Cc2ccccc2N1S(=O)(=O)c1nnc(NC(=O)c2cccc(F)c2)s1 (stereo not drawn) | 10% (active)
Cc1nc(-c2ccc(S(=O)(=O)NCc3ccc(F)cc3)cc2)co1 | 68%
COC(=O)c1sc2nc(C)cc(C)c2c1N | 103%
CC(C)(C)OC(=O)N1CCC(c2c(C(=O)NCCc3ccccc3)cnn2-c2ccc(F)cc2)CC1 | 78%
O=C(CSCc1cccc(F)c1)NCc1ccccc1 | 85%
Cc1cc2ncn(CCCCOc3ccccc3)c2cc1C | 20% (active)
COc1ccccc1NC(=O)c1ccc(COc2ccc(C)c(C)c2)o1 | 0% (active)
CCN(CC)S(=O)(=O)c1ccc2c(c1)N(CC(=O)NCc1ccccc1)C(=O)C1CCCCN21 (stereo not drawn) | 102%
COc1cc(OC)cc(-c2nc(-c3ccc4c(c3)[nH]c(=O)n4C)no2)c1 | 73%
CCOc1ccc(CCNC(=O)c2c(C)oc3ncn(C)c(=O)c23)cc1 | 82%
O=C(Nc1c(C(=O)N2CCOCC2)cnn1-c1ccccc1)c1ccccc1F | 104%
O=C(CN1C(=O)c2ccccc2Sc2ccc(C(=O)N3CCOCC3)cc21)Nc1ccc(Cl)cc1F | 73%
Cc1oc2ccc(O)c(CN3CCCC(C)C3)c2c1C(=O)Nc1ccccc1 (stereo not drawn) | 91%
CN(C)c1ccc(C(CNS(=O)(=O)c2ccc(Cl)cc2)N2CCOCC2)cc1 (stereo not drawn) | 10% (active)
CC1=C(c2ccc(C(C)C)cc2)S(=O)(=O)N=C1N1CCC(C(=O)NCCc2ccco2)CC1 | 1% (active)
Cc1ccc2oc(-c3ccc(NC(=O)c4cccc(F)c4)c(C)c3)nc2c1 | 100%
COc1ccc(CNC(=O)c2cc(-c3ccc(C)c(C)c3)n[nH]2)cc1 | 67%
COc1ccc(C(=O)NCc2nnc(SCC(=O)Nc3ccccc3)n2-c2ccc(F)cc2)cc1 | 78%
O=S(=O)(c1cccc2nsnc12)N(CCOc1ccccc1)C1CCCCC1 | 99%
CCOC(=O)CN(Cc1ccccc1)C(C(=O)NC1CCCCC1)c1ccc(C)cc1 (stereo not drawn) | -2% (active)
c1coc(-c2nc3ccccn3c2Nc2ccc3c(c2)OCCO3)c1 | 70%

Structure (SMILES) | survival
Cc1cc(C)cc(-n2cnc3cc(C(=O)NCCc4ccccc4)ccc32)c1 | 73%
COC(=O)c1ccc(Cn2nnc3sc4c(c3c2=O)CCCC4)cc1 | 77%
COc1cc(C2N=C(N)Nc3nc4ccccc4n32)ccc1OCCC(C)C (stereo not drawn) | 85%
CCOC(=O)C1=C(C)NC(=O)NC1c1c(O)ccc2ccccc12 (stereo not drawn) | 111%
Cc1c(Cl)cccc1NC(=O)c1ccc2snnc2c1 | 106%
CCCCCOc1ccc(/C=C/C(=O)Nc2sc(C(C)=O)c(C)c2C(=O)OCC)cc1OC | 76%
COc1ccc(CCNc2nc(-c3ccc(Cl)cc3)cc(C(F)(F)F)n2)cc1OC | 18% (active)
O=C(CSCc1cc(=O)c2ccccc2[nH]1)Nc1cccc(C(F)(F)F)c1 | 124%
O=C(CCCCCn1c(=O)c2sccc2n(Cc2ccc(Cl)cc2)c1=O)NCc1ccc2c(c1)OCO2 | 86%
Nc1ccc(-c2nc3c(Cl)cccc3[nH]2)cc1 | 125%
Cc1ccc(C)c(Cn2c(=O)n(Cc3ccc4c(c3)OCO4)c(=O)c3oc4ccccc4c32)c1 | 89%
CCc1ccc(CNC(=O)c2cc3c(s2)-c2ccccc2OC3)cc1 | 95%
CCc1ccc(OC(C)C(=O)N2CCC(c3nc4ccccc4o3)CC2)cc1 (stereo not drawn) | 92%
Cc1nc2c(C(=O)NCCc3ccc(Cl)cc3)c[nH]n2c(=O)c1Cc1ccccc1F | -11% (active)
CCC(C(=O)Nc1cccc(C#N)c1)n1nc(-c2ccccc2)ccc1=O (stereo not drawn) | 79%
CCc1nn2c(=O)cc(COC(=O)c3ccc(NC(=O)C4CCCCC4)cc3)nc2s1 | 68%
Cc1cccc(N2CCN(c3c4c(nc5nncn35)CCC4)CC2)c1C | 84%
COc1cccc(N2CC(NC(=O)C(c3ccccc3)c3ccccc3)CC2=O)c1 (stereo not drawn) | 65%
CC1CCc2c(sc3nnn(Cc4ccccc4)c(=O)c23)C1 (stereo not drawn) | 0% (active)
COc1ccc2c(c1)c1c(c(=O)n(-c3ccc(F)c(Cl)c3)c(=O)n1Cc1cccc(C)c1)n2C | 71%
CCc1nnc(SCc2cccc(Cl)c2)c2cc3sccc3n12 | 2% (active)
CCCc1nn2c(=O)cc(COC(=O)c3ccc(NC(=O)COc4ccc(F)cc4)cc3)nc2s1 | 10% (active)
